Experimental data taken from PMC8384837, “Expanding the binding specificity for RNA recognition by a PUF domain”.

biological target: PUM1 PUF domain R3-VWG (Homo sapiens, UniProt Q14671 828-1176, C935V;R936W;Q939G); experiment: yeast three-hybrid, YBZ-1, SC-Leu-His + 0.5 mM 3-AT, 4 days; settings: tags: N-Gal4 AD-HA kept; label: inside an RPR1-promoter hybrid RNA with tandem MS2 sites; ssRNA
Outline: (§1)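 Matching RNA elements and Pumilio-1 PUF domain libraries, randomized at the three base-contacting residues of every repeat, were co-expressed from a centromeric plasmid in strain YBZ-1 (LexA–MS2 coat fusion, HIS3 reporter). The repeat regions were PCR-amplified and Illumina-sequenced from cells grown four days on SC-Leu (input) or SC-Leu-His + 0.5 mM 3-AT (selection). The interaction score is the log change in variant frequency from input to selection. It is computed in log2, with a pseudocount of 1 for absent variants.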

Compared with “GGCUAGAACUAGUGGAUCCCCCGGCGCCCGGCGGCUCGAGCCCGGGUAAGUGUAAAUAGUCUGCAUGCCGCCGGGCGCCAUGCCUGCAGGUCGACUCUAGAAAACAUG”, “GGCUAGAACUAGUGGAUCCCCCGGCGCCCGGCGGCUCGAGCCCGGGUAAGUGUAAUUAGUCUGCAUGCCGCCGGGCGCCAUGCCUGCAGGUCGACUCUAGAAAACAUG” is lower in binding signal: 4.18 log2 enrichment (interaction score) for the first, 2.33 log2 enrichment (interaction score) for the second.

With “GGCUAGAACUAGUGGAUCCCCCGGCGCCCGGCGGCUCGAGCCCGGGUAAGUGUAAGUAGUCUGCAUGCCGCCGGGCGCCAUGCCUGCAGGUCGACUCUAGAAAACAUG” the binding signal was 1.81 log2 enrichment (interaction score).

biological target: PUM1 PUF domain R5-FRK (Homo sapiens, UniProt Q14671 828-1176, C1007F;Q1011K); experiment: as above; settings: tags: N-Gal4 AD-HA kept; label: inside an RPR1-promoter hybrid RNA with tandem MS2 sites; ssRNA
Outline: as §1

Compared with “GGCUAGAACUAGUGGAUCCCCCGGCGCCCGGCGGCUCGAGCCCGGGUAAGUGUUAAUAGUCUGCAUGCCGCCGGGCGCCAUGCCUGCAGGUCGACUCUAGAAAACAUG”, “GGCUAGAACUAGUGGAUCCCCCGGCGCCCGGCGGCUCGAGCCCGGGUAAGUGUCAAUAGUCUGCAUGCCGCCGGGCGCCAUGCCUGCAGGUCGACUCUAGAAAACAUG” is higher in binding signal: 3.62 log2 enrichment (interaction score) for the first, 3.81 log2 enrichment (interaction score) for the second.

In the case of “GGCUAGAACUAGUGGAUCCCCCGGCGCCCGGCGGCUCGAGCCCGGGUAAGUGUAAAUAGUCUGCAUGCCGCCGGGCGCCAUGCCUGCAGGUCGACUCUAGAAAACAUG”, the binding signal is reported as 2.17 log2 enrichment (interaction score).
